# Bioassay records deposited in PubChem BioAssay by National Center for Advancing Translational Sciences (NCATS).
# Sampled rows, rich in hits. Any-hit rate of the full collection: about 2.8%.
# DRD3 antagonist: qHTS of D3 Dopamine Receptor Antagonist: qHTS; max response, negative = inhibition, %; D3R cells, DiscoveRx beta-arrestin luminescence, antagonist mode; active compounds read low; 360,000 compounds, 2.5% hits; in the data active = max response below about -50%; inconclusive = no clear call, values can overlap the other calls; note: % is set by controls: 0 for no effect and ±100 for the full control effect
#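 Cells plated overnight at 1500 cells/well, then exposed to library compounds with dopamine controls for 90 minutes at 37 degrees C. DiscoveRx reagent added for 30–60 minutes at room temperature; luminescence read, quantitative HTS format.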
# a7 integrin act: qHTS for Activators of Integrin-Mediated Alleviation for Muscular Dystrophy; 350,000 compounds, 0.064% hits; Potency, µM (highest dose often 38.3 µM), without a hit: at the top dose activation, usual class: activators; alpha7betagal myoblasts, beta-gal FDG fluorescence, 48 h; AID 624291, 2012;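 note: potency is the fitted concentration of half-maximal effect; 100% = response of the positive control SU9516; nearly all actives have a fitted effect of over 60% in size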
#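 alpha7betagal+/- myoblasts (passage 13, 250/well) treated 48 h at 37C with compounds at 1:260 dilution of DMSO stock. Lysed, then beta-galactosidase activity read as FDG fluorescence (ex 480/em 540) after 30 min, with pre-read for autofluorescence.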
# MBNL1-CUG inh: qHTS Assay for Inhibitors of MBNL1-poly(CUG) RNA binding. Muscleblind-like protein 1 (Homo sapiens), Q9NR56. 280,000 compounds, 0.036% hits. Potency, µM (titrated, usually from 57.5 µM), for inactives: at the top dose activity change, negative = inhibition, hits mostly inhibitors. TR-FRET MBNL1-His/biotin-(CUG)12 binding, 665/545 ratio; active = well fitted inhibition curve with a large enough effect in the signal ratio, with a control signal flat, not every such curve was filed as active; inconclusive = small, poorly fitted or top-dose-only effect, or effect the other way, or a change in a side signal; inactive = no such curve, though single readings can be large or run the other way; the % refers to the signal ratio; note: potency is the fitted concentration of half-maximal effect; % is set by controls: 0 for no effect and ±100 for the full control effect
# Target sequence (Q9NR56 whole entry, looked up): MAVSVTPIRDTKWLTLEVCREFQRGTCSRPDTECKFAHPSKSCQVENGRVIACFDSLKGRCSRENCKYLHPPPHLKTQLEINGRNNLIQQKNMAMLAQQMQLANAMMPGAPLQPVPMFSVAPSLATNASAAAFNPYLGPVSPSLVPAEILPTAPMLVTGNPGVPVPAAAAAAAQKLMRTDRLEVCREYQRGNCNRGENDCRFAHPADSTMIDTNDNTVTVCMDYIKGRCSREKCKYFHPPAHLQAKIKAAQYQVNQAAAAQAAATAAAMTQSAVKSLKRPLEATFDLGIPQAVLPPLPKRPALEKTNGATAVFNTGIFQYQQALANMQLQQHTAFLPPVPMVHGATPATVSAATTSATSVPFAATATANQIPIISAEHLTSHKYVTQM
#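 Inhibition of protein-RNA binding appears as loss of TR-FRET between terbium anti-His antibody on MBNL1-His and streptavidin-XL665 on biotin-(CUG)12. Activity is normalized to buffer-only and uninhibited-complex controls.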
# CBFb RUNX1 block: qHTS Assay for Compounds Blocking the Interaction Between CBF-beta and RUNX1 for the Treatment of Acute Myeloid Leukemia; Potency, µM (series often up to 59.8 µM), without a hit: top-dose activity, negative = inhibition, most hits filed as inhibitors; AID 1477, 2009; Runt-related transcription factor 1 (Homo sapiens) + Core-binding factor subunit beta …; 230,000 tested, under 10 active; AlphaScreen CBFb-His/RUNX1-biotin binding, biochemical; note: % of control where 0% means no effect
#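 His-tagged CBF-beta and biotinylated RUNX1 (30 nM each) were premixed 20 min at room temperature, exposed to compound for 15 min, then given nickel-chelate and streptavidin AlphaScreen beads (50 ng each). After 90 min, AlphaScreen signal was read.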
# DRD3 agonist: qHTS of D3 Dopamine Receptor Agonist: qHTS; max activation, %; D(3) dopamine receptor (Homo sapiens), P35462; D3R DiscoveRx beta-arrestin cells, luminescence, 90 min; 410,000 compounds, 0.58% hits; in the data active = max activation above about 30%; note: 0% is about no effect
#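 Agonist mode: compounds and dopamine controls were applied to plated cells for 90 min at 37 degrees C after an overnight attachment at 1500 cells/well. Luminescent read-out followed 30 - 60 minutes at room temperature with DiscoveRx detection reagent.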
# PTHR1 agonist: qHTS for PTHR1 Agonists: Primary Screen | HEK293 GP2 PTHR1 cells, GloSensor cAMP luminescence, 1 h | Potency, µM (top dose mostly 115 µM), without a hit: top-dose activation, most hits filed as activators | 410,000 compounds, 0.075% hits; note: potency is the fitted concentration of half-maximal effect; nearly all actives have a fitted effect of over 55% in size
#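 HEK-293-derived GP2 cells expressing PTHR1 and a GloSensor cAMP reporter, 3,000/well, plated overnight, given luciferin plus IBMX (each 0.5 mM as added) for 1 h at 37 °C, then compound for 1 h at 37 °C. Luminescence was read after 15 min at room temperature.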
# Numbers without * were called inactive; i = inactive; ? = inconclusive; . = no result shown; [ ] = remark or other dose. Unless noted, calls come from the whole dose curve; as a rule, active = well fitted curve in the direction sought with a large enough effect; inconclusive = small, poorly fitted or top-dose-only effect, or another doubt; inactive = no such curve, though single readings can be large; an effect the other way counts as inactive or inconclusive.
SMILES,DRD3 antagonist,a7 integrin act,MBNL1-CUG inh,CBFb RUNX1 block,DRD3 agonist,PTHR1 agonist
COc1ccccc1CCc1nnc(CCC(=O)NCC[C@@H]2C[C@@H]3C=C[C@H]2C3)o1,-62*,2%,13%,1%,3,i
CCOC(=O)Cn1nc2oc(=O)c(CCN3CCN(c4ccccc4OC)CC3)c(C)c2c1C,-108*,4%,.,.,-7,i
COc1ccc2[nH]c(=O)c(CN(Cc3ccco3)C(=O)c3ccccc3)cc2c1,-88*,13%,-13%,5%,-8,-8%[57.5 µM]
COc1cc(OC)c(NC(=O)c2csc3c2CCC(C)C3)cc1Cl (stereo not drawn),.,.,.,.,-11,-24%
COCCNCCCOc1ccc(C)cc1Br,-51*,-30%,1%,0%,-1,i
COc1ccc(C(C)=O)cc1COC(=O)CSCC(=O)Nc1ccc(C)cc1,-16,3%,.,.,-13,-17%
O=C(Cc1ccccc1)Nc1ccc(Br)c(Cl)c1,-14,?,-13%,-1%,0,-5%
CC(=O)[C@@]1(O)CC[C@H]2[C@@H]3C=C(Cl)C4=CC(=O)[C@@H]5C[C@@H]5[C@]4(C)[C@H]3CC[C@@]21C,.,.,.,.,11,.
CCc1ccccc1NC(=O)Cn1ccn(Cc2ccccc2)c(=O)c1=O,.,.,.,.,-7,-25%
CC(=O)c1ccc(NC(=O)CN2CCN(c3ncccn3)CC2)cc1,-24,-17%,-2%,0%,70*,i
COCCCNc1nc2ccccc2nc1NS(=O)(=O)c1ccc(OC)cc1,13,57%,16%,.,2,i
CCOc1cc(CNCCc2ccc(S(N)(=O)=O)cc2)ccc1OCC(=O)NC1CCCCC1,-11,-38%,-2%,2%,-16,i
COCc1cc(C)nc(SCC[N+](C)(C)CC(=O)c2ccccc2)c1C#N,-55*,20%,-20%,-1%,-11,i
N#Cc1nc(COc2ccccc2)oc1N1CCN(Cc2ccccc2)CC1,9,36%,1%,-30%,5,-15%[57.5 µM]
CN(CC(=O)Nc1cccc(S(=O)(=O)N(C)C)c1)Cc1ccccc1,9,-16%,-3%,.,-10,-27%
CN(C)CCNC(=O)Cn1ccc2cc(S(=O)(=O)N3CCCCCC3)ccc21,-55*,?,2%,.,-16,-20%
O=C(O)c1ccc(/C=N\Nc2ccc(S(=O)(=O)N3CCOCC3)cc2[N+](=O)[O-])cc1,-2,-12%,?,7%,3,i
Cc1nc(Nc2ccc3c(c2)OCO3)c2oc3ccccc3c2n1,-54*,4%,14%,0%,-3,-40%
COc1ccc(N[C@@H]2CCN3C(=O)c4ccccc4[C@@H]3C[C@H]2O)cc1,29,-8%,.,.,9,i
COc1ccc(C(CNC(=O)c2cccc(NS(=O)(=O)c3ccc(C)c(F)c3)c2)N(C)C)cc1 (stereo not drawn),-59*,-39%,.,.,-23,-8%
COc1ccccc1N1CCN(CCCNC(=O)Nc2ccccc2)CC1,-29,-5%,?,-1%,22,i
COc1ccc(-n2ccnc2SCC(=O)Nc2nnc(C)s2)cc1,.,.,.,.,7,22%
O=C(NCc1ccccc1)c1cccc(COc2cc(Cl)ccc2Cl)c1,-72*,?,?,9%,-5,-58%
C[C@@](N)(C(=O)O)[C@@H]1C[C@@H]1C(=O)O,.,.,.,17%,.,.
O=C(NCc1cccnc1)/C(=C\c1ccc(-c2ccc(Br)cc2)o1)S(=O)(=O)c1ccccc1,-89*,-55%,-2%,?,-13,-55%
SMILES,DRD3 antagonist,a7 integrin act,MBNL1-CUG inh,CBFb RUNX1 block,DRD3 agonist,PTHR1 agonist
O=C(C1CC(c2ccccc2O)=NO1)N1CCc2ccccc2C1 (stereo not drawn),-95*,5%,-1%,-2%,-2,-6%[57.5 µM]
CC(Oc1cc2oc(=O)c3c(c2cc1Cl)CCC3)C(=O)N1C[C@H]2C[C@@H](C1)c1cccc(=O)n1C2 (stereo partly drawn),-26,-33%,-3%,.,-33,-21%
CS(=O)(=O)N1CCC(C(=O)NCCN2CCN(Cc3ccccc3)CC2)CC1,-101*,9%,-8%,?,-2,-7%[57.5 µM]
COc1ccc(NC(=S)Nc2ccc(N)c([N+](=O)[O-])c2)cc1,-82*,-4%,?,-16%,-1,-5%
Cc1ccccc1C(=O)Nc1cccc(C(=O)N/N=C/c2cc(Cl)cc([N+](=O)[O-])c2O)c1,-52*,-13%,19%,1%,-11,-3%
CN1CCN(c2nc(Nc3ccccc3)nc(N)c2[N+](=O)[O-])CC1,-67*,-2%,-1%,-3%,-39,5%
CC(=O)c1cccc(-c2ccnc3c2CC(C(=O)Nc2cccc(C(F)(F)F)c2)O3)c1 (stereo not drawn),-15,.,.,.,3,-59%
CC(O)CNc1nc(NCc2ccccc2)c2cnn(C)c2n1 (stereo not drawn),30,33%,-4%,.,3,-8%
CCN(c1ccccc1)S(=O)(=O)c1cccc(C(=O)NCC(c2ccc(OC)cc2)N2CCCCC2)c1 (stereo not drawn),-122*,-52%,.,.,-5,i
CCCN(CCC)CC(O)CN(c1cc([N+](=O)[O-])ccc1OC)S(=O)(=O)c1ccccc1 (stereo not drawn),-65*,-36%,18%,4%,-1,29%[57.5 µM]
CCCCOC(=O)CC(CC(=O)OCCCC)(OC(C)=O)C(=O)OCCCC,.,.,.,.,0,.
Cc1cccc(CS(=O)(=O)c2nnc([C@H](Cc3ccccc3)NC(=O)OC(C)(C)C)o2)c1,-77*,-63%[7.66 µM],-7%,-1%,-30,i
CCC(C)c1ccccc1OCCOCCN1CCCC1 (stereo not drawn),-52*,-45%,-13%,-6%,-25,i
COc1ccc2c(c1)/C(=C\c1cccc(/C=C3/C(=O)Nc4ccc(OC)cc43)n1)C(=O)N2,-53*,-57%,.,.,-18,-38%
